A number with no mark means an inactive call. For some assays here: Results with a measured potency or affinity are listed apart. The source made the active and inactive calls. Unless noted, how the calls were made is not given here.
Assays:
[1] = antimalarial activity against Dd2 strain (AID 2302;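 active means growth inhibition above 50% at the single 2 µM test dose, taken to imply half-maximal potency below 2 µM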;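 further: 0% = DMSO untreated growth and 100% = chloroquine plus artemisinin killed control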); settings: P. falciparum Dd2 in RBCs, LDH growth readout, 72 h; at 2 µM; active compounds read high
[2] = human hepatoma cell viability loss – ATP luminescence, cytotoxicity control for P. falciparum antimalarial project, primary screen (AID 2303;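 active means inhibition above 50%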;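 further: 0% = DMSO wells and 100% = digitonin-killed cells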); settings: HepG2 viability, 24-48 h, at 10 µM, active compounds read high
[3] = biological target: L-lactate dehydrogenase (Plasmodium falciparum (isolate CDC / Honduras)) (UniProt Q27743); experiment: PfLDH activity inhibition – cell lysate, 3D7 strain, counter-screen for P. falciparum growth inhibition project (AID 2304);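 further: 0% = vehicle and 100% = reference inhibitor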; settings: P. falciparum 3D7 crude extract, LDH APAD/NBT absorbance; at 2 µM; active compounds read high
[4] = inhibition of 3D7 malaria parasite growth – strain 3D7 (AID 2306);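 further: 0% = DMSO wells and 100% = chloroquine plus artemisinin control wells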; settings: P. falciparum 3D7 erythrocytic growth, LDH absorbance, 72 h; at 2 µM; active compounds read high
[5] = biological target: Calcium-dependent protein kinase 1 (Plasmodium falciparum (isolate 3D7)) (UniProt P62344); experiment: PfCDPK1 kinase inhibitors, biochemical, TCAMS library (AID 1159585; cut-off not given, nearly all actives have IC50 up to about 0.98 µM;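 further: inhibitors leave more ATP so luminescence rises with inhibition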); settings: recombinant PfCDPK1, Kinase-Glo ATP depletion luminescence
[6] = biological target: Plasmodium falciparum protein kinase 6 (PK6, PF3D7_1337100) (UniProt Q8IDW1); experiment: PfPK6 kinase inhibitors, biochemical, TCAMS library (AID 1159586); settings: recombinant PfPK6, Kinase-Glo ATP depletion luminescence
[7] = biological target: Protein kinase 7 (PK7), Plasmodium falciparum 3D7 (PF3D7_0213400) (UniProt Q7YTF7); experiment: inhibition of Plasmodium PK7 catalytic activity – biochemical, TCAMS antimalarial set, Kinase-Glo luminescence (AID 1159587); settings: recombinant PfPK7, Kinase-Glo ATP depletion luminescence
[8] = biological target: Calcium-dependent protein kinase 4 (Plasmodium falciparum (isolate 3D7)) (UniProt Q8IBS5); experiment: PfCDPK4 kinase inhibitors, biochemical, TCAMS library (AID 1159588; cut-off not given, nearly all actives have IC50 up to about 0.91 µM); settings: recombinant PfCDPK4, Kinase-Glo ATP depletion luminescence
Calcium-dependent protein kinase 4 (Plasmodium falciparum (isolate 3D7)), sequence (Q8IBS5 whole entry, looked up): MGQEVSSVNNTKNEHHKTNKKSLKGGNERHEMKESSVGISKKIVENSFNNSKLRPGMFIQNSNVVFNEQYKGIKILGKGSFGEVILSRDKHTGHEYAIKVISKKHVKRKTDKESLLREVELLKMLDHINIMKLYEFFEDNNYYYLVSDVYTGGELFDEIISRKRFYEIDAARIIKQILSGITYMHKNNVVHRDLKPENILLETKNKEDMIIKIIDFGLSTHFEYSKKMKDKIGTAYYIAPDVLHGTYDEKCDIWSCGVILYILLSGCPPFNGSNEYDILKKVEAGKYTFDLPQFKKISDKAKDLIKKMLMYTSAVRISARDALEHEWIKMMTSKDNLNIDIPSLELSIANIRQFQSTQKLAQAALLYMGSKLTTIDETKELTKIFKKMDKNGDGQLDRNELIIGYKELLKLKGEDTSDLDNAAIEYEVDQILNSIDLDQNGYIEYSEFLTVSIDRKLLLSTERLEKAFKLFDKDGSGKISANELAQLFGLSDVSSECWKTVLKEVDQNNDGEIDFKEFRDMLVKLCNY

Calcium-dependent protein kinase 1 (Plasmodium falciparum (isolate 3D7)), sequence (P62344 whole entry, looked up): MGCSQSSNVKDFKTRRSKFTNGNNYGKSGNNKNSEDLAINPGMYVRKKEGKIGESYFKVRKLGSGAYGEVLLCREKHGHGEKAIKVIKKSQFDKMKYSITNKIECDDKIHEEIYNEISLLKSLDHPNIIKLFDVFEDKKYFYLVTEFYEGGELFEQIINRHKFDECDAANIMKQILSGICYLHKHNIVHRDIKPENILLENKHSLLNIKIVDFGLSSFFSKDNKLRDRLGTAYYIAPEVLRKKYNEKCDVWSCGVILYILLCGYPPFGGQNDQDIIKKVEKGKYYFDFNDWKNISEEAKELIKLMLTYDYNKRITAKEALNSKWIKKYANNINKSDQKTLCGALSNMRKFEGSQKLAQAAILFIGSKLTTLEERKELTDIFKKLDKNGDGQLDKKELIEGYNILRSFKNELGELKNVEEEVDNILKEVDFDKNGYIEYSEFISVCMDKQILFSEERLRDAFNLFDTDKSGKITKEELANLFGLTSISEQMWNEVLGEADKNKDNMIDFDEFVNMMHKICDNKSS
Plasmodium falciparum protein kinase 6 (PK6, PF3D7_1337100), sequence (Q8IDW1 1-305): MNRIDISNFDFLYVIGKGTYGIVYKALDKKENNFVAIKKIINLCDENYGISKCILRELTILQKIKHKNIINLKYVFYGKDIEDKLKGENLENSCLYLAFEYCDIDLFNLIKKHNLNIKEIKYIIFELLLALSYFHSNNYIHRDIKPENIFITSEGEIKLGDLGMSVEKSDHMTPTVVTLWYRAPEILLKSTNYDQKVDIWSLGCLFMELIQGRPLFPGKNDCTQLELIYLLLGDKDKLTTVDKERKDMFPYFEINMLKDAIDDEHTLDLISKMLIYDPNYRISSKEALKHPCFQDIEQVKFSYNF
Protein kinase 7 (PK7), Plasmodium falciparum 3D7 (PF3D7_0213400), sequence (Q7YTF7 1-343): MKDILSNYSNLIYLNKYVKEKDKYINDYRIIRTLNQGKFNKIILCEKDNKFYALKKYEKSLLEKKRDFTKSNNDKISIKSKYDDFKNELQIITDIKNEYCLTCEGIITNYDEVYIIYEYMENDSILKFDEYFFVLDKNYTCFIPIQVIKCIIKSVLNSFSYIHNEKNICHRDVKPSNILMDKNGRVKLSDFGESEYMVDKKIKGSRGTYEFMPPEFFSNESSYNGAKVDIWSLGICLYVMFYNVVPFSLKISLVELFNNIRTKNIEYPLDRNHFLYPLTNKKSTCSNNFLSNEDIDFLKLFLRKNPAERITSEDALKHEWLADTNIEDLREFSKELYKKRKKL
L-lactate dehydrogenase (Plasmodium falciparum (isolate CDC / Honduras)), sequence (Q27743 whole entry, looked up): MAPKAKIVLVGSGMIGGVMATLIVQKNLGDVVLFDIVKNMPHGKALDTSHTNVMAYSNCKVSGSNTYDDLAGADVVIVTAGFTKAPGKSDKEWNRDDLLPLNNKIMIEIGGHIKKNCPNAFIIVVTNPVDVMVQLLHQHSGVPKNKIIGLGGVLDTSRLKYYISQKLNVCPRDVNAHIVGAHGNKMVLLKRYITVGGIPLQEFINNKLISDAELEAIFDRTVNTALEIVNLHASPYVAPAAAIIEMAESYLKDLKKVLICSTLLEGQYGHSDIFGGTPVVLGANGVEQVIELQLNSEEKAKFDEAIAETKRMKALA

Compound	growth inhibition [1]	inhibition [2]	inhibition [3] [%]	growth inhibition [4]	outcome [5]	outcome [6]	outcome [7]	outcome [8]
COCCCNC(=S)NN=C(C)c1ccccn1	99% (active)	55% (active)	3	100% (active)	inactive	inactive	inactive	inactive
O=C(N[C@@H](CC1CCCCC1)C(=O)NCCN1CCCC1)c1ccc(O)c(-c2cccc(C(F)(F)F)c2)c1	55% (active)	-11%	-4	99% (active)	inactive	inactive	inactive	inactive
CN1CCN(c2ccnc3ccc(NC(=O)c4ccc(Cl)c(Cl)c4)cc23)CC1	64% (active)	4%	2	100% (active)	inactive	inactive	inactive	inactive
CC(C)Cc1cnc2nc(N)nc(N)c2c1	-2%	66% (active)	1	98% (active)	inactive	inactive	inactive	inactive
O=C(Nc1ccc2c(c1)CCN2C1CCN(Cc2cc(F)cc(F)c2F)C1)c1ccco1 (stereo not given)	95% (active)	-2%	1	96% (active)	inactive	inactive	inactive	inactive
Cc1cccc2[nH]c(-c3cccc(-c4cccc(NC(=O)c5cnc[nH]5)c4)c3)nc12	91% (active)	2%	0	100% (active)	inactive	inactive	inactive	inactive
COc1ccc(Nc2ncc3c(-c4cccc(NC(=O)CC(C)C)c4)c[nH]c3n2)cc1OC	71% (active)	37%	5	101% (active)	inactive	inactive	inactive	inactive
Cc1cccc2[nH]c(-c3ccc(-c4ccc(NC(=O)NCc5cccc(F)c5)cc4)cc3)nc12	12%	46%	7	97% (active)	inactive	inactive	inactive	inactive
CC(C)(C)C(=O)N1CCN(c2ccc([N+](=O)[O-])c(NC3CC3)c2)CC1	97% (active)	8%	3	95% (active)	inactive	inactive	inactive	inactive
CC1(C)N=C(N)N=C(N)N1c1cc(Cl)c(Cl)cc1Cl	-3%	11%	1	95% (active)	inactive	inactive	inactive	inactive
Cc1cc(Nc2cccc(C(F)(F)F)c2)nc(NCc2ccccc2)n1	95% (active)	17%	0	102% (active)	inactive	inactive	inactive	inactive
C=CCc1cccc(CN2CCC(c3cc(=O)[nH]c(-c4ccccn4)n3)CC2)c1O	75% (active)	46%	-2	91% (active)	inactive	inactive	inactive	inactive
CO/C(=C\C=C\c1cc2cc(Cl)c(Cl)cc2[nH]1)C(=O)NCCN1CCCCC1	86% (active)	16%	1	81% (active)	inactive	inactive	inactive	inactive
COc1ccc2nc(C)cc(NN=Cc3cc(OC)c(OC)cc3OC)c2c1	56% (active)	1%	5	100% (active)	inactive	inactive	inactive	inactive
CS(=O)(=O)c1ccccc1CNC(=O)c1ccc(-c2ccc(-c3nc4ccc(C(F)(F)F)cc4[nH]3)s2)cc1	76% (active)	90% (active)	9	96% (active)	inactive	inactive	inactive	inactive
CC(C)C[C@H](NC(=O)c1cc(-c2ccc(C(C)(C)C)cc2)no1)C(=O)O (tested in a mixture with another compound)	6%	3%	-3	95% (active)	inactive	inactive	inactive	inactive
c1ccc(C2CCN(Cc3ccc(-c4c[nH]c5nc(NC6CCCC6)ncc45)cc3)CC2)cc1	9%	39%	-1	82% (active)	inactive	inactive	inactive	inactive
N[C@@H](CCNCc1ccc(-c2cccnc2)cc1)Cc1ccc(F)c(F)c1	57% (active)	45%	2	98% (active)	inactive	inactive	inactive	inactive
Cc1ccc(C)c(NC(=O)NCCNc2ccnc(Nc3ccc(F)cc3)n2)c1	5%	21%	6	97% (active)	inactive	inactive	inactive	inactive
Cc1cc(NC(=O)CCCN2CCN(c3cccc(Cl)c3Cl)CC2)ccc1N1CCN(C(C)C)CC1	53% (active)	86% (active)	-1	102% (active)	inactive	inactive	inactive	inactive

Compound	growth inhibition [1]	inhibition [2]	inhibition [3] [%]	growth inhibition [4]	outcome [5]	outcome [6]	outcome [7]	outcome [8]
CCCCCCc1ncc(-c2cc3cc(O)c(-c4ccccc4)cc3oc2=O)s1	63% (active)	4%	-8	90% (active)	inactive	inactive	inactive	inactive
Cc1cccc(Cl)c1S(=O)(=O)Nc1cccc(CCN2CCC(N3CCCCC3)CC2)c1	18%	34%	2	91% (active)	inactive	inactive	inactive	inactive
Cc1cccn2c(=O)c3cc(C(=O)NCCc4ccccc4)c(=N)n(CCCOC(C)C)c3nc12	40%	19%	-3	101% (active)	inactive	inactive	inactive	inactive
COCC(C)n1c(C)cc(C(=O)CSc2nnc(Nc3ccccc3)s2)c1C (stereo not given)	98% (active)	-5%	-6	97% (active)	inactive	inactive	inactive	inactive
COc1ccc(CCCN2C(=O)C(c3ccccc3)(c3ccccc3)N=C2N)cc1	76% (active)	21%	5	94% (active)	inactive	inactive	inactive	inactive
O=C(Nc1ccc(Cl)c(Cl)c1)N1CCC(CNCc2cccc([N+](=O)[O-])c2)CC1	6%	13%	2	98% (active)	inactive	inactive	inactive	inactive
O=C(Cn1c(CCc2cccc(F)c2F)nc(=O)c2ccccc21)N(Cc1ccc(-c2ccc(C(F)(F)F)cc2)cc1)C1CCN(C2=NCCS2)CC1	85% (active)	62% (active)	3	81% (active)	inactive	inactive	inactive	inactive
O=C1CCCN1CCCNCc1cccc(-c2ccc(-c3nc4ccc(C(F)(F)F)cc4[nH]3)s2)c1	99% (active)	19%	-4	100% (active)	inactive	inactive	inactive	inactive
Cc1ccc2[nH]ncc2c1N(CC1CCCCC1)c1ccnc(Nc2ccc(OCC(O)CN3CC=CCC3)cc2)n1 (stereo not given)	79% (active)	29%	-4	100% (active)	inactive	inactive	inactive	inactive
CO/C(=C\C=C\c1cc2cc(Cl)c(Cl)cc2[nH]1)C(=O)NCCCN1CCN(c2cccc(OCC(=O)Nc3ccccc3)c2)CC1	81% (active)	49%	-1	100% (active)	inactive	inactive	inactive	inactive
COc1cc(Cc2cnc(N)nc2N)cc(OCCNC(=O)OCc2ccccc2)c1OC	-3%	6%	4	93% (active)	inactive	inactive	inactive	inactive
CC(C)Cc1cn(-c2nc(C(=N)N)cs2)c2cc(Cl)ccc12	98% (active)	98% (active)	-1	100% (active)	inactive	inactive	inactive	inactive
O=C(/C=C/c1ccc(Cl)cc1)NCCCCCN1CCCC(C(=O)Nc2ccc(Cl)cc2)C1 (stereo not given)	6%	24%	8	94% (active)	inactive	inactive	inactive	inactive
N#Cc1ccc(N(CCOC(=O)c2ccc(Br)s2)Cc2ccccc2C(F)(F)F)cc1C(F)(F)F	48%	8%	3	82% (active)	inactive	inactive	inactive	inactive
Cn1nccc1C(=O)NCCNCc1cccc(-c2cccc(-c3nc4ccc(C(F)(F)F)cc4[nH]3)c2)c1	99% (active)	39%	-7	102% (active)	inactive	inactive	inactive	inactive
Cc1ccc(CNC(=O)[C@H](CCCN)Nc2cc(C)nc(Nc3ccccc3)n2)cc1	-4%	-2%	2	90% (active)	inactive	inactive	inactive	inactive
CCC(NC[C@@H](O)[C@H](Cc1ccccc1)NC(=O)c1cc(C2CCCC2)cc(N2CCCC2=O)c1)c1cccc(Cl)c1 (stereo not given in full)	97% (active)	7%	-8	100% (active)	inactive	inactive	inactive	inactive
CN1CCCN(Cc2cccc(-c3ccc(CNC(=O)c4cccc(Cl)c4)c(F)c3)c2)CC1	38%	56% (active)	-2	96% (active)	inactive	inactive	inactive	inactive
COc1ccccc1NC(=O)Nc1cccc(-c2cccc(-c3nc4c(C)cccc4[nH]3)c2)c1	90% (active)	11%	-1	101% (active)	inactive	inactive	inactive	inactive
O=C(Nc1ccc(C(F)(F)F)cc1)c1cccc(S(=O)(=O)NCC2CCCN(CC3CCCCC3)C2)c1 (stereo not given)	4%	27%	0	97% (active)	inactive	inactive	inactive	inactive
